# Measurements: paper PMC7826789 (International Journal of Molecular Sciences, 2021)
# How the values were obtained:
# Conditions in all cases: Compound Concentration (nM):1000
# [1] = system: MAP4K2
# [2] = system: MAP4K3
# [3] = system: MAP4K4
# [4] = system: MAP4K5
# [5] = system: MAPKAPK2
# [6] = system: MAPKAPK5
# [7] = system: MARK1
# [8] = system: MARK2
# [9] = system: MARK3
# [10] = system: MARK4
# 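Also: KINOMEscan scanMAX binding as percent activity remaining versus control; lower means stronger binding.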
Compound,Percent Control [1] [%],Percent Control [2] [%],Percent Control [3] [%],Percent Control [4] [%],Percent Control [5] [%],Percent Control [6] [%],Percent Control [7] [%],Percent Control [8] [%],Percent Control [9] [%],Percent Control [10] [%]
CCS(=O)(=O)c1ccc(OC)c(Nc2ncc(-c3cccc(OC)c3)o2)c1 [GW580509X],89,100,100,100,96,100,100,100,100,99
CCn1c(-c2nonc2N)nc2c(C#CC(C)(C)O)nc(OCCNC)cc21.Cl [GSK949675],84,100,95,57,100,100,100,90,100,100
NS(=O)(=O)c1ccc(N/N=C2\C(=O)Nc3ccc(C(=O)NCCc4c[nH]cn4)cc32)cc1 [GW300660X],71,86,100,100,100,100,90,100,100,100
COc1cc(C=NNc2ncnc3c2cnn3-c2ccccc2)ccc1O [GW513184X],89,100,66,94,100,97,97,90,100,93
COc1ccc2[nH]c3c4[nH]c5ccc(OC)cc5c4c4c(c3c2c1)C(=O)NC4=O [GW296115X],75,73,2.7,51,100,90,100,71,83,100
NS(=O)(=O)c1ccc(N/N=C2\C(=O)Nc3ccc(Cl)cc32)cc1 [GW280670X],90,94,99,100,100,100,100,100,100,94
CN(C)c1cc2c(Nc3ccc4c(cnn4Cc4ccccc4)c3)ncnc2cn1 [GW282974X],92,100,76,98,69,90,100,97,100,90
CC1=C(C(=O)Nc2ccc3[nH]ncc3c2)C(c2ccc3ccccc3c2)CC(=O)N1 (stereo not shown) [GSK270822A],100,90,79,93,97,96,91,95,100,76
Cl.O=S1CCN(Cc2ccc(-c3ccc4ncnc(Nc5ccc(OCc6ccccc6)c(F)c5)c4c3)o2)CC1 [GW576924A],100,100,91,100,80,98,91,100,100,89
CN(C)CCNC(=O)Nc1ccc(N(C)c2ccnc(Nc3ccc(CS(C)(=O)=O)cc3)n2)cc1.Cl [GW830900A],80,69,66,77,100,93,84,67,55,100
Cc1cc(O)cc(C)c1/C=C/c1cncc(C(N)=O)c1 [GW435821X],56,81,100,100,100,100,100,100,91,78
C/C(Nc1ccc(S(N)(=O)=O)cc1)=C1/C(=O)Nc2ccccc21 [GW335962X],49,67,89,100,100,100,83,72,96,87
CCc1ccc(Oc2nccc(-c3c(-c4ccc(F)cc4)ncn3C3CCNCC3)n2)cc1 [SB-242719],40,87,69,53,91,96,69,77,61,100
NS(=O)(=O)c1ccc(N/N=C2\C(=O)Nc3ccc(-c4cnco4)cc32)cc1 [GW276655],80,85,62,84,100,100,44,85,100,68
Cl.c1ccc(Cc2nc3ccc(Nc4ncnc5ccccc45)cc3[nH]2)cc1 [GR269666A],92,100,100,100,76,100,100,100,97,96
COc1ccc2cc(-c3c(-c4ccncc4)nc(-c4ccc(S(C)(=O)=O)cc4C)n3C)ccc2c1 [SB-633825],93,93,39,91,100,95,88,93,100,71
COc1cccc(-n2ncc3c(N/N=C/c4ccncc4)ncnc32)c1 [GW784752X],95,100,96,100,88,89,100,100,100,84
C[C@@H](Oc1cc(-n2cnc3ccc(OC4CCN(C)CC4)cc32)sc1C(N)=O)c1ccccc1Cl [GSK579289A],24,93,49,36,100,100,85,77,80,89
Cl.O=C(Nc1ccc(Oc2ccc3[nH]c(NC(=O)c4ccccc4)nc3c2)cc1)Nc1cc(C(F)(F)F)ccc1F [GW709042A],88,100,100,99,100,100,61,100,91,76
COc1cc(C)c(N(C)C(=O)CN(C)C)cc1Nc1nc(Nc2cccc(F)c2C(N)=O)c2cc[nH]c2n1 [GSK2219385],100,100,100,100,83,92,100,95,89,89

Compound,Percent Control [1] [%],Percent Control [2] [%],Percent Control [3] [%],Percent Control [4] [%],Percent Control [5] [%],Percent Control [6] [%],Percent Control [7] [%],Percent Control [8] [%],Percent Control [9] [%],Percent Control [10] [%]
NS(=O)(=O)c1ccc(Nc2ncc(-c3ccccc3)o2)cc1 [GW572399X],82,100,100,100,100,100,100,100,94,100
CC(C)COC(=O)c1ccc2c(c1)/C(=C/Nc1ccc(S(N)(=O)=O)cc1)C(=O)N2 [GW416981X],76,95,86,87,100,100,100,73,93,81
O=C(Nc1n[nH]c2nc(-c3ccc(O)cc3)c(Br)cc12)C1CC1 [SB-725317],38,100,84,100,100,100,95,100,100,100
CC1=C(C(=O)Nc2ccc3[nH]ncc3c2)C(c2ccc(Cl)c(Cl)c2)CC(=O)N1 (stereo not shown) [GSK299115A],79,79,73,75,96,100,100,100,78,100
Cl.O=C(O[C@H]1CN[C@H](C#Cc2cc3ncnc(Nc4ccc5c(cnn5Cc5ccccc5)c4)c3s2)C1)N1CCOCC1 [GSK200398A],98,100,83,92,72,90,100,87,83,100
Nc1ncnc2occ(-c3ccc(NC(=O)Nc4cc(C(F)(F)F)ccc4F)cc3)c12 [GW770249X],27,29,56,11,100,100,83,94,71,94
CN1CCN(C(=O)c2ccc(NC(=O)Nc3ccc(N(C)c4ccnc(Nc5ccc(CS(C)(=O)=O)cc5)n4)cc3)cc2)CC1.Cl [GW830263A],43,25,33,32,100,84,44,84,43,92
O=C1Nc2ccc(C(=O)c3ccco3)cc2C1=Cc1cc(Cl)c(O)c(Cl)c1 [GW406108X],90,100,50,99,100,100,63,75,100,100
CCS(=O)(=O)c1ccc(OC)c(Nc2ncc(-c3cccc(F)c3)o2)c1 [GW621970X],91,100,100,100,92,94,96,100,100,92
COC(=O)Nc1nc2ccc(Oc3ccc(NC(=O)Nc4cc(C(F)(F)F)ccc4F)cc3)cc2s1.Cl [GW693917A],78,100,57,71,94,78,100,78,73,99
COc1cc(/C=N/Nc2ncnc3[nH]ncc23)ccc1O [GW578748X],43,100,100,100,100,100,79,100,99,60
COc1cccc(-c2c[nH]c3c(N/N=C/c4ccncc4)ncnc23)c1 [GW814408X],78,93,65,68,100,100,89,100,100,99
COc1ccc2c(-c3ccnc(Nc4cccc(OC(F)(F)F)c4)n3)cnn2n1 [GW810372X],94,100,100,100,100,100,100,100,100,82
COc1ccc(COc2ccc(Cc3cnc(N)nc3N)cc2OC)cc1 [GW632580X],97,82,100,99,95,97,83,93,66,57
COc1cc2ncn(-c3cc(O[C@H](C)c4ccccc4Cl)c(C(N)=O)s3)c2cc1OC [GSK237701A],50,33,90,7.5,100,100,77,100,100,74
COc1cc(N2CCN(C(C)C)CC2)ccc1Nc1nc(Nc2ccc(F)cc2C(=O)NC[C@@H](O)CO)c2cc[nH]c2n1 [GSK1392956A],91,100,94,96,85,94,90,59,86,100
COc1cc2ncnc(Nc3ccc4c(cnn4Cc4ccccc4)c3)c2cc1OC.Cl [GW282449A],93,95,100,88,72,88,100,100,100,100
NS(=O)(=O)c1ccc(N/N=C2\C(=O)Nc3ccc(C(=O)NCc4ccncc4)cc32)cc1 [GW300657X],84,99,88,96,100,89,100,91,63,91
COc1ccccc1-c1cc(/C=C2\C(=O)Nc3ncc(Br)cc32)cc(Br)c1O [GW442130X],89,100,96,94,100,100,81,100,100,100
Cl.O=C(Nc1ccc(Oc2ccc3[nH]c(NC(=O)c4ccco4)nc3c2)cc1)Nc1cc(C(F)(F)F)ccc1F [GW683134A],85,83,95,84,94,100,100,100,82,100
